According to PubChem BioAssay AID720513 (Broad Institute, 2013):
About 480 (23%) of roughly 2,100 compounds were called active. About 5% were inconclusive and are not listed.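 How the source made its calls: active means fitted curve reaches 40% activation at or below the top valid concentration, in every replicate test; inconclusive means replicate tests disagree on the call; inactive means the rest, including activity in the opposite direction.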 The list is a sample of the results. Results with a measured potency or affinity are listed apart.

assay: PGC1a acetylation increase, cellular AlphaLISA – cell-based, cherry-picked samples, set 6, dose response (AID 720513); details: U2OS PGC1a acetylation AlphaLISA, overnight, 0 = neutral, -100 = inhibitor control; series mostly up to 19.5 µM;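 further: cells made to overexpress flag tagged PGC1a plus GCN5 acetyltransferase by viral infection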

outcome, inactive:
CC(C)NC(=O)Nc1ccc2c(c1)C(=O)N([C@@H](C)CO)C[C@@H](C)[C@H](CN(C)Cc1ccc(C(=O)O)cc1)OCCCC[C@H](C)O2
CCCC(=O)C1=C(O)C(C(=O)OC)C(C)(C)CC1=Nc1ccc(OC)cc1 (stereo unspecified)
NC(=O)c1sc2nc3c(c(-c4cccs4)c2c1N)CCCCC3
COc1ccc(S(=O)(=O)N[C@H]2CC[C@@H](CCNC(=O)c3ccccc3F)O[C@@H]2CO)cc1
O=C(Cc1ccccc1)N1CC[C@@H]2[C@H]1c1cc(C#Cc3ccccc3)ccc1N[C@@H]2CO
CCCOC(=O)c1ccc(-n2nnnc2SCC(=O)N2CCCCC2)cc1
CN(CC(=O)Nc1ccccc1Br)C(=O)c1cccc(S(=O)(=O)NCc2ccccc2)c1
C[C@@H]1CN([C@@H](C)CO)C(=O)c2cccc(NC(=O)Nc3ccccc3)c2O[C@H]1CN(C)S(=O)(=O)c1cccs1
COc1ccccc1NC(=O)Cn1c(C)cc(=O)c2cccc(OC)c21
COc1ccc(Cl)cc1NC(=O)NCC1CCN(C(=O)OC(C)(C)C)CC1
O=C(Nc1ccc(C(F)(F)F)cc1)N1C[C@@H]2N[C@H](C1)C2c1ccc(-c2ccccc2)cc1 (stereo partly specified)
O=C(Nc1ccc(C(F)(F)F)cc1)N1C[C@@H]2N[C@H](C1)C2c1ccc(/C=C/c2ccccc2)cc1 (stereo partly specified)
CO[C@@H]1CN(C)C(=O)c2ccc(NS(=O)(=O)CC(F)(F)F)cc2OC[C@@H](C)N(C(=O)NC(C)C)C[C@H]1C
O=C(CNC(=O)C1CCCCC1)OCC(=O)c1ccc(Cl)s1
CCOCCc1nn2c(=O)cc(CSCC(=O)Nc3cccc(C)c3C)nc2s1
CC(C)(C)NC(=O)c1ccc(Sc2ccccc2)c([N+](=O)[O-])c1
Cc1cc(=O)[nH]c(SCC(=O)c2ccc(F)c(C)c2)n1
Cc1cccc(Oc2ccccc2NC(=O)C2=COCCO2)c1
CCOc1ccc(-c2[nH]ncc2-c2ccc(OC)c(OC)c2)c(O)c1
COc1cc(CN2CCC(C(=O)NCCC(C)C)CC2)ccc1OCc1ccccc1
CNc1ccc2ncc(-c3ccc(OC)c(OC)c3)n2n1
CC(C)(C)OC(=O)NC(Cc1ccccc1)C(=O)NCCCC(=O)O (stereo unspecified)
C[C@@H]1CN([C@H](C)CO)C(=O)CCCn2cc(nn2)CO[C@H]1CN(C)C(=O)Nc1ccc(C(F)(F)F)cc1
CC(C)NC(=O)N(C)C[C@H]1OCCCC[C@@H](C)Oc2ccc(NC(=O)Nc3ccc(C(F)(F)F)cc3)cc2C(=O)N([C@H](C)CO)C[C@@H]1C
C[C@@H]1CN([C@@H](C)CO)C(=O)c2cc(C3=CCCC3)cnc2O[C@@H]1CN(C)C(=O)Nc1cccc(F)c1
C[C@@H]1CN([C@H](C)CO)C(=O)CCCn2nncc2CO[C@H]1CN(C)C(=O)Nc1cccc(F)c1
COC(=O)Cn1ccc(-c2ccc(Cl)cc2)c(C#N)c1=O
NC(=O)COC(=O)CC(NC(N)=O)c1ccc(Cl)cc1 (stereo unspecified)
C[C@@H]1CN([C@H](C)CO)C(=O)CCCn2nncc2CO[C@@H]1CN(C)S(=O)(=O)c1cn(C)cn1
Cc1ccccc1C(=O)Nc1ccc(C(=O)O)cc1NC(=O)c1ccccc1C
Cc1ccc(NC2=C([N+](=O)[O-])CS(=O)(=O)C2)cc1
COc1ccccc1/C=C(/C(=O)OCC(=O)NCc1ccccc1)c1ccccc1
O=C(COC(=O)C1CC2CCCC(C1)C2=O)Nc1ccc(F)c(Cl)c1 (stereo unspecified)
S=c1sc2c(Cl)ncnc2n1-c1ccccc1
CCCN(C)C[C@@H]1Oc2cc(C#C[C@H](C)O)ccc2S(=O)(=O)N([C@H](C)CO)C[C@@H]1C
Cc1ccc(C)c(C(=O)Cn2ncc(Cl)c(Cl)c2=O)c1
COc1ccc(C#Cc2ccc([C@@H]3[C@H](CO)N4CCCCN(C(=O)Nc5ccccc5)C[C@@H]34)cc2)cc1
C[C@H]1CN([C@@H](C)CO)S(=O)(=O)c2ccc(-c3ccccc3)cc2O[C@@H]1CN(C)Cc1cccc(F)c1
C[C@@H]1CN([C@H](C)CO)S(=O)(=O)c2ccc(-c3cncnc3)cc2O[C@H]1CN(C)Cc1cccnc1
COc1ccccc1-c1ccc2c(c1)O[C@@H](CN(C)Cc1ccc3c(c1)OCO3)[C@@H](C)CN([C@H](C)CO)S2(=O)=O
COc1cccc(-c2ccc3c(c2)O[C@H](CN(C)Cc2ccncc2)[C@@H](C)CN([C@@H](C)CO)S3(=O)=O)c1
C[C@H]1CN([C@@H](C)CO)S(=O)(=O)c2ccc(C#CCN(C)C)cc2O[C@H]1CN(C)Cc1ccc2c(c1)OCO2
CCCC#Cc1ccc2c(c1)O[C@@H](CN(C)Cc1ccc3c(c1)OCO3)[C@@H](C)CN([C@H](C)CO)S2(=O)=O
C[C@H](CO)N1C[C@H](C)[C@@H](CN(C)Cc2ccc3c(c2)OCO3)Oc2cc(-c3cccc(C(=O)N(C)C)c3)ccc2S1(=O)=O
CC(C)CC#Cc1ccc2c(c1)O[C@@H](CN(C)Cc1ccc3c(c1)OCO3)[C@H](C)CN([C@H](C)CO)S2(=O)=O
Cc1cccc(CC2CC(=O)N(C3CCCCC3)C2=O)c1 (stereo unspecified)
CCCCn1c(=O)[nH]c(=O)c2c1nc(-c1ccc(OCCC)c(OCC)c1)n2C
Oc1ccc(-c2nc(-c3ccc(O)c(O)c3)cs2)cc1
Cc1cccc(COc2ccc(/C=C3/C(=O)N(C)C(=S)N3C)cc2)c1
COc1ccc(CCN(C)C(=O)CN2C(=O)NC3(CCCc4ccccc43)C2=O)cc1OC (stereo unspecified)
C/C(=C\C(=O)N1CCc2ccccc21)C(=O)O
O=C(Nc1cccc2c1CCCC2)c1ccccc1Br
CC(C)(C)NCCC(O)c1cc(C(F)(F)F)nc2c(C(F)(F)F)cccc12 (stereo unspecified)
CCN(CC)CC#CCOC(c1ccccc1)c1ccccc1
O=[N+]([O-])c1ccc(Oc2ccc(F)cc2)c2ccncc12
O=C(Nc1cc(C(F)(F)F)ccc1N1CCOCC1)c1ccccc1
